Test [1] is described as follows: Validation screen for inhibitors of Lassa infection (AID 463096; calls by dose curve; also: potency is read from the fitted curve at half-maximal effect).
A short description of test [2]: Inducers of the Endoplasmic Reticulum Stress Response (ERSR) in human glioma: Validation (AID 504836). Also: 0% is about no effect. Put shortly: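 Stably transfected U87-MG glioma cells carrying a GRP78-based luciferase sensor; 16 h compound incubation. Luminescence end-point read 10 min after Bright-Glo addition at room temperature.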
In test [3] the target is Arylsulfatase A (Homo sapiens) (UniProt P15289). The experiment in a line: qHTS screen for enhancers of Arylsulfatase A (ASA1): LOPAC Validation Assay (AID 720538). Also: 0% is about no effect. Put shortly:
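SV40-transformed fibroblasts from an MLD patient (ASA-I179S) were treated with compound for 48 h at 37 C. They were then lysed with 0.5 mM pNCS substrate (final) for 14 h at room temperature and stopped with NaOH; signal read by fluorescence (Ex 525/Em 598 nm), with increase denoting enhanced activity.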
A general note: Quantitative high-throughput screening tests each substance at several concentrations.

Test [4] in a line: qHTS for Inhibitors of the Functional Ribonucleoprotein Complex (vRNP) of Lassa (LASV) Arenavirus: LASV Primary Screen - GLuc reporter signal (AID 1347082; calls by dose curve; tested in HEK293 reporter line; also: series mostly up to about 57 µM; % is scaled to controls: 0 for no effect and ±100 for the full control effect; nearly all actives have a fitted effect of over 60% in size).
Test [5] is described as follows: qHTS for Inhibitors of the Functional Ribonucleoprotein Complex (vRNP) of Lassa (LASV) Arenavirus: Viability assay - alamar blue signal for LASV Primary Screen (AID 1347083; calls by dose curve; tested in HEK293 reporter line; also: series mostly up to about 57 µM; % is scaled to controls: 0 for no effect and ±100 for the full control effect; nearly all actives have a fitted effect of over 80% in size).
Test [6] can be described thus: qHTS for Inhibitors of the Functional Ribonucleoprotein Complex (vRNP) of Lymphocytic Choriomeningitis Arenaviruses (LCMV): Viability assay - alamar blue signal for LCMV Primary Screen (AID 1347085; calls by dose curve; tested in HEK293 reporter line; also: series mostly up to about 57 µM; % is scaled to controls: 0 for no effect and ±100 for the full control effect; nearly all actives have a fitted effect of over 80% in size).
The target of test [7] is Nucleoprotein (Lymphocytic choriomeningitis virus (strain Armstrong)) (UniProt P09992). The experiment in a line: qHTS for Inhibitors of the Functional Ribonucleoprotein Complex (vRNP) of Lymphocytic Choriomeningitis Arenaviruses (LCMV): LCMV Primary Screen - GLuc reporter signal (AID 1347086; calls by dose curve; also: series mostly up to about 57 µM; % is scaled to controls: 0 for no effect and ±100 for the full control effect; nearly all actives have a fitted effect of over 70% in size).
Test [8] concerns the target Alpha-galactosidase (Coffea arabica) (UniProt Q42656). The experiment in a line: Counterscreen for Glucocerebrosidase Inhibitors: qHTS Assay for Coffee Bean alpha-Galactosidase at pH 4.5 (AID 957).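 Also: series mostly up to about 77 µM; plate controls were enzyme alone for no effect and no enzyme for full effect.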 The gist of the method: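 Coffee bean enzyme (2 nM) with 80 uM 4-methylumbelliferyl alpha-D-galactopyranoside in 50 mM citric acid, 0.005% Tween-20, pH 4.5, 20 min at room temperature; compounds 0.7 nM–77 uM. Stopped at pH 10, fluorescence 365/440 nm; AC50 from Hill fits.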
For orientation: A counterscreen serves to expose hits that act by an unwanted route or on another target.

The target is the same in test [9]. As to the kind of experiment: Counterscreen for Glucocerebrosidase Inhibitors: qHTS Assay for Coffee Bean alpha-Galactosidase at pH 5.9 (AID 998).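 Also: plate controls were uninhibited enzyme for no effect and no-enzyme basal signal for full effect.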 Put shortly:
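Green coffee bean enzyme (2 nM) with 4-methylumbelliferyl alpha-D-galactopyranoside (80 uM) in 50 mM citric acid, 0.005% Tween-20, pH 5.9, 20 min at room temperature; compounds 0.7 nM–77 uM. Stopped at pH 10, fluorescence Ex365/Em440; Hill-fit AC50.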

In test [10] the target is Voltage-gated inwardly rectifying potassium channel KCNH2 (Homo sapiens) (UniProt Q12809). As to the kind of experiment: qHTS Assay for Small Molecule Inhibitors of the Human hERG Channel Activity (AID 588834).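 Also: lower thallium flux fluorescence means stronger hERG block; nearly all actives have a fitted effect of over 50% in size.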 Also: potency is read from the fitted curve at half-maximal effect. The gist of the method:
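U2OS cells BacMam-transduced with hERG, 2000 cells/well, compound ~10 min at 37 °C before stimulation buffer. FluxOR thallium flux fluorescence read kinetically on FDSS; decrease indicates block; AC50 from Hill fits.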

A short description of test [11]: qHTS Assay for Identifying Gametocytocidal Compounds (AID 743244).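 Also: % is scaled to controls: 0 for no effect and ±100 for the full control effect; actives lower the fluorescent signal which means gametocytes are killed.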 As to conditions: P. falciparum 3D7 stage III-V gametocytes, alamarBlue, 72 h; max response: active compounds read low. The gist of the method: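 A resazurin-based viability read-out was applied to mature P. falciparum gametocytes: 72 h compound treatment, then 24 h dye incubation, with falling fluorescence signalling gametocytocidal effect.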

In test [12] the target is Bile acid receptor (Homo sapiens) (UniProt Q96RI1). The experiment in a line: qHTS assay for small molecule agonists of farnesoid X receptor signaling (AID 588527; calls by dose curve;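 also: series mostly up to about 77 µM; 0% = vehicle basal and 100% = reference agonist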). As to conditions: HEK293T FXR-UAS-bla, beta-lactamase ratio, 16 h; activation: active compounds read high. The gist of the method: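 FXR-UAS-bla HEK293T cells (10% dialyzed FBS) preincubated 5-7 h at 37 C, then compounds at up to 92 uM for 16 h at 37 C. CCF4 beta-lactamase read-out after 2 h RT. Normalized to chenodeoxycholic acid (100 uM) and DMSO; Hill fit gave EC50 and efficacy.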

The target in test [13] is Cytochrome P450 3A4 (Homo sapiens) (UniProt P08684). As to the kind of experiment: qHTS Assay for Inhibitors and Substrates of Cytochrome P450 3A4 (AID 884). Also: series mostly up to about 57 µM; % is scaled to controls: 0 for no effect and ±100 for the full control effect; nearly all actives have a fitted effect of over 50% in size. Put shortly:
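20 nM human CYP3A4 with 25 uM Luciferin-PPXE (at KM) in 200 mM KPO4, preincubated 10 min with compound; NADPH regeneration started a 60 min RT reaction. Luciferin detected by luminescence, normalized to 57 uM ketoconazole as full inhibition.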

Test [14] deals with Ubiquitin carboxyl-terminal hydrolase 1 (Homo sapiens) (UniProt O94782). As to the kind of experiment: Inhibitors of USP1/UAF1: Pilot qHTS (AID 504865).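 Also: rhodamine fluorescence freed from ubiquitin-rhodamine substrate followed over time; top concentration of the series differs between compounds; % is scaled to controls: 0 for no effect and ±100 for the full control effect; nearly all actives have a fitted effect of over 35% in size.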 The gist of the method:
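USP1/UAF1 complex at 1 nM preincubated 15 min at room temperature with compound, then Ub-Rho substrate added at 150 nM final. Fluorescence (480/540 nm) read kinetically in 50 mM HEPES pH 7.8, 0.5 mM EDTA, 1 mM TCEP, 0.1 mg/ml BSA, 0.01% Tween-20.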

The target in test [15] is Cytochrome P450 3A4 (Homo sapiens) (UniProt P08684). As to the kind of experiment: qHTS Assay for Activators of Cytochrome P450 3A4 (AID 885). Also: nearly all actives have a fitted effect of over 65% in size. Put shortly:
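Human CYP3A4 (20 nM) with Luciferin-PPXE at 25 uM (its KM) in 200 mM KPO4; 10 min compound preincubation, then NADPH regeneration and 60 min reaction at RT. Luciferin read by luminescence; normalized to 57 uM ketoconazole full inhibition.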

A number with no mark means an inactive call. Results filed as inconclusive are left out. Active and inactive are the calls of the source. Unless noted, calls follow the shape of the dose curve; as a rule, active = well fitted curve in the direction sought with a large enough effect; inconclusive = small, poorly fitted or top-dose-only effect, or another doubt; inactive = no such curve, though single readings can be large; an effect the other way counts as inactive or inconclusive.

Chain of Nucleoprotein (Lymphocytic choriomeningitis virus (strain Armstrong)) (P09992 whole entry, looked up): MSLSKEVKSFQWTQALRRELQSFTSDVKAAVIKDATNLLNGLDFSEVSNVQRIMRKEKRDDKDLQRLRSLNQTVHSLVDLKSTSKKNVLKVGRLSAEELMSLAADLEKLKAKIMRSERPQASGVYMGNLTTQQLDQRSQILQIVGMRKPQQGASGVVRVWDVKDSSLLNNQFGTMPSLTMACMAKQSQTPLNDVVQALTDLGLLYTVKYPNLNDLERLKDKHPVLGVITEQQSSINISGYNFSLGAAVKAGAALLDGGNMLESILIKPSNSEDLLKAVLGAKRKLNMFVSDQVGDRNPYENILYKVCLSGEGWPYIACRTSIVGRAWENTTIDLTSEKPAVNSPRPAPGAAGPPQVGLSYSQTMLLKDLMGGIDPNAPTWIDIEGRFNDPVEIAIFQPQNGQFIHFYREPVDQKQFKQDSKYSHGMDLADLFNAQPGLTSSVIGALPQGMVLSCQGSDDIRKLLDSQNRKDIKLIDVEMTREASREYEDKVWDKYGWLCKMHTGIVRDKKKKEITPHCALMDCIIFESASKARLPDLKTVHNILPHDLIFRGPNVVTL
Chain of Alpha-galactosidase (Coffea arabica) (Q42656 whole entry, looked up): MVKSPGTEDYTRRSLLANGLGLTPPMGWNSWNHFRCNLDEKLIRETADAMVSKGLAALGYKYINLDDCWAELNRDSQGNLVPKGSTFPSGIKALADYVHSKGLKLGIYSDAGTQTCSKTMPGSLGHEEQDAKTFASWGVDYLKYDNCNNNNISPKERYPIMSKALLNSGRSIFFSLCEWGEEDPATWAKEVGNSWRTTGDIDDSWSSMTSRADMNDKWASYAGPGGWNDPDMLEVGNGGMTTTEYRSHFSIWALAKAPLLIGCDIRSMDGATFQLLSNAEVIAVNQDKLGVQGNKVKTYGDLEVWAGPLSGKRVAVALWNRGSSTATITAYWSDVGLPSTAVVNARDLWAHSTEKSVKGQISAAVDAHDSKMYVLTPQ
Chain of Cytochrome P450 3A4 (Homo sapiens) (P08684 whole entry, looked up): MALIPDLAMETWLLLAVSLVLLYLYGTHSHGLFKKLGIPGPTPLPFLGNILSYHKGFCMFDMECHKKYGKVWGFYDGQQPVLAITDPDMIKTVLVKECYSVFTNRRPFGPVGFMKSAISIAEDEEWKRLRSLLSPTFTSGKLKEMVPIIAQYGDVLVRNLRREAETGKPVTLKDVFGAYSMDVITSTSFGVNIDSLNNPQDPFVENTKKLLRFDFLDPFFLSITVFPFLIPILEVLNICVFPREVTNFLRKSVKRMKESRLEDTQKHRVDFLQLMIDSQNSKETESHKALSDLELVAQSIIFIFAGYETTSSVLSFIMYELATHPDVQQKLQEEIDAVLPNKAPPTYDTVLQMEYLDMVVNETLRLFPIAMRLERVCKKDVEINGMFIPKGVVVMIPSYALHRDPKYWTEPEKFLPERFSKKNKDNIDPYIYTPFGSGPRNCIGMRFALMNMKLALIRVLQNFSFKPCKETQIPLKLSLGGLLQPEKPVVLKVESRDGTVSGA
Chain of Voltage-gated inwardly rectifying potassium channel KCNH2 (Homo sapiens) (Q12809 whole entry, looked up): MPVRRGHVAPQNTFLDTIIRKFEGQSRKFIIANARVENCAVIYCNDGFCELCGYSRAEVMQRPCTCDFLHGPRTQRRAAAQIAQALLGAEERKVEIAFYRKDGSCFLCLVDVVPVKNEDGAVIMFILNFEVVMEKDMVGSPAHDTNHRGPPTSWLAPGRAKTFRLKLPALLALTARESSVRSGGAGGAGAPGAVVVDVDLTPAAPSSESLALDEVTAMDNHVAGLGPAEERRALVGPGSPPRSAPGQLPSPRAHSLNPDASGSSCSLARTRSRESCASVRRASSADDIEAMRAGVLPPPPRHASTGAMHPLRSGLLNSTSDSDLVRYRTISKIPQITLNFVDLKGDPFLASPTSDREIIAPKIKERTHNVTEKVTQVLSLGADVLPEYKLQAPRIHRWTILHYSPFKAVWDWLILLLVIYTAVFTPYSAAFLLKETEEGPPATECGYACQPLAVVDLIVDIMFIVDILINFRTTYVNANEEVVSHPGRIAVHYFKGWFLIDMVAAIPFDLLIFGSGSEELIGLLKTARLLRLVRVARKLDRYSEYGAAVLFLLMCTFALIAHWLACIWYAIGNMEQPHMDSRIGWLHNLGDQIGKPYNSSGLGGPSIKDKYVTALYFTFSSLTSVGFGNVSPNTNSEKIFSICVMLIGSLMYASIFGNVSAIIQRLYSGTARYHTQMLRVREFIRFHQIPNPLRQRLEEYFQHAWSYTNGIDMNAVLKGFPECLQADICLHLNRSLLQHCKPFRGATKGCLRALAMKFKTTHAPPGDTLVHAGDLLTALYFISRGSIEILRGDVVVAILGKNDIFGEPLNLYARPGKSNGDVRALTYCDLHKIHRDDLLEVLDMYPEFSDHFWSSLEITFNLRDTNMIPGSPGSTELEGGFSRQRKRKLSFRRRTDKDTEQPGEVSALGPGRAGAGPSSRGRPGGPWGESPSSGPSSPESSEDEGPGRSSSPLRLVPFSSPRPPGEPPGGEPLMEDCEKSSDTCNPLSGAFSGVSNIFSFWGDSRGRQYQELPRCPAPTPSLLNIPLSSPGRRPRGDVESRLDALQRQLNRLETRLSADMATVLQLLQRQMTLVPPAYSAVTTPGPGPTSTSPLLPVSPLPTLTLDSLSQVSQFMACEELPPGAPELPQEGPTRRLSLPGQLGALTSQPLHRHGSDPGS
Chain of Bile acid receptor (Homo sapiens) (Q96RI1 whole entry, looked up): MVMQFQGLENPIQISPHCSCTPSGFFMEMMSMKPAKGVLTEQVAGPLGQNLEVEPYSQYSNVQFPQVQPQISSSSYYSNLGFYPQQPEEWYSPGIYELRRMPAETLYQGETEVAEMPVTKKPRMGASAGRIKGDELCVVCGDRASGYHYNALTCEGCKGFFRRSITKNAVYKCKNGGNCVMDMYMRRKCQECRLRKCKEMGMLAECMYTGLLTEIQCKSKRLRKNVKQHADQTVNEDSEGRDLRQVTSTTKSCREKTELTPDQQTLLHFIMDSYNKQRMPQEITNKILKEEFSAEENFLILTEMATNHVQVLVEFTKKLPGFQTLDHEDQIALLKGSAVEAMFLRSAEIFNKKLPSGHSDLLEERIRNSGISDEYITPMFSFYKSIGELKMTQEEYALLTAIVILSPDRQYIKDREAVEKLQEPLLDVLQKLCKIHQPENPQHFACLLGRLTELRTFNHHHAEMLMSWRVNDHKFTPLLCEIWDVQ
Chain of Arylsulfatase A (Homo sapiens) (P15289 whole entry, looked up): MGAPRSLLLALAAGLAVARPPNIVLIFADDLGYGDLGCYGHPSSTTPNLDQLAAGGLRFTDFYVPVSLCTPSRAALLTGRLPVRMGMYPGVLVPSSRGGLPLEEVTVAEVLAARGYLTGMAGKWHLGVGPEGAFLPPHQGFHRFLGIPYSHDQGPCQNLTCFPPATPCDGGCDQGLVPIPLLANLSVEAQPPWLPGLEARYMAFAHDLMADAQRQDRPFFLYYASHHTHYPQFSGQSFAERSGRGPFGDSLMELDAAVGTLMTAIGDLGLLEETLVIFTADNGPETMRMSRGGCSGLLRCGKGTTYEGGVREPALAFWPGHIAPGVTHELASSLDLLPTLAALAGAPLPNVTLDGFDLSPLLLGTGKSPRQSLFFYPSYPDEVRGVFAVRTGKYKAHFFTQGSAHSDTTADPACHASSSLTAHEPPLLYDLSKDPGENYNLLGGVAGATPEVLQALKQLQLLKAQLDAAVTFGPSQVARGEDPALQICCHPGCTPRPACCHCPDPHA
Chain of Ubiquitin carboxyl-terminal hydrolase 1 (Homo sapiens) (O94782 whole entry, looked up): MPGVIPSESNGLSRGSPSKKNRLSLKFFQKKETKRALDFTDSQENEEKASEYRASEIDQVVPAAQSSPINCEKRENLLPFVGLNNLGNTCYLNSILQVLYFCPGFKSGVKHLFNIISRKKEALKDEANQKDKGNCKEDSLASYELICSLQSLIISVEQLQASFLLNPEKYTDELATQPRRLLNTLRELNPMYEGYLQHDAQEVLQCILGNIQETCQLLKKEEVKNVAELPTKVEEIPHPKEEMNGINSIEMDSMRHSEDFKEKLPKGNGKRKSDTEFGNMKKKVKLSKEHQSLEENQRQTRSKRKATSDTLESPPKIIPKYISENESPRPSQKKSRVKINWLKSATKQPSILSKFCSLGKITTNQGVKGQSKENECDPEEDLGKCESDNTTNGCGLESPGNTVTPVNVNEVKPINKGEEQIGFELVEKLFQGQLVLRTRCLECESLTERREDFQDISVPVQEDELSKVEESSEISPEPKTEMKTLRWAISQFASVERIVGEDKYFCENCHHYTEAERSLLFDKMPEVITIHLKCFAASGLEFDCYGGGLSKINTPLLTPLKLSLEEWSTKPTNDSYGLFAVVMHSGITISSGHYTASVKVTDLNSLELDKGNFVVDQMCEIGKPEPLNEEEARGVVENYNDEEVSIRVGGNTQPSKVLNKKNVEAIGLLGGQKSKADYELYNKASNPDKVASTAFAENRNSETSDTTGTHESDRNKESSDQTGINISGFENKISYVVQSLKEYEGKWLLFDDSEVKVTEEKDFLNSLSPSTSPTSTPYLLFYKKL

With `CC(=O)[C@H]1CCC2C3CC=C4C[C@@H](OS(=O)(=O)O)CC[C@]4(C)C3CC[C@@]21C` (stereo partly specified), the Potency result in [1], in test [3], in test [4], in [5], in [6] and in test [7] was “inactive” in each case. Further, the result in [2] was inactive.
Turning to `CC(C)(CO)Cc1cc(C(C)(C)C)c(O)c(C(C)(C)C)c1`, the call in test [8], in [9] and in test [2] was inactive. The Potency result in test [1], in test [4], in [5], in test [6] and in test [7] was “inactive” in each case.
As for `Oc1cc2c(cc1O)CN(C(=S)NCCc1ccc(Cl)cc1)CCC2`, the compound was classed as inactive in test [8], in [9] and in [2]. The Potency entry in test [1], in test [4], in test [5], in [6] and in test [7] was “inactive” throughout.
As for `COc1ccc(C(=O)NCc2cccnc2)cc1C(=O)NCc1cccnc1`, the call in test [8], in test [9] and in [2] was inactive. Besides, the Potency result in [1], in test [4], in test [5], in test [6] and in test [7] was “inactive” in each case.
Regarding `C[C@@H](NCCc1ccc(O)cc1)[C@@H](O)c1ccc(O)cc1`, the Potency result in [1], in test [4], in test [5], in [6] and in test [7] was “inactive” in each case. In addition, the result in test [2] was inactive. Moreover, the Potency in [10] is 7.94 µM (active).
For the compound `CN1CCC[C@H]1c1cccnc1`, the Potency entry in test [1], in test [3], in test [4], in test [5], in test [6] and in [7] was “inactive” throughout. In addition, the call in test [2] was inactive. The max response in [11] was 8.91%.
For the compound `NC1CCN(O)C1=O` (stereo unspecified), the Potency entry in test [1], in test [4], in test [5], in test [6] and in [7] was “inactive” throughout. Also, in test [2], the outcome was inactive.
Consider `NC(=O)c1ccccc1`, for which the call in test [8], in test [9] and in test [2] was inactive. For the same compound, the Potency entry in [1], in test [4], in [5], in [6] and in test [7] was “inactive” in each case. For the same compound, the activation in [12] was 0.288%.
As for `CN1C2CCC1CC(OC(c1ccccc1)c1ccccc1)C2` (stereo unspecified), in test [1], the Potency is 10 µM (active). Also, the compound was called inactive in [2]. The Potency result in test [4], in test [5], in test [6] and in test [7] was “inactive” in each case.
Regarding `OC[C@H]1O[C@@H](n2cnc3cncnc32)[C@H](O)[C@@H]1O`, the Potency entry in [13], in [1], in test [4], in [5], in test [6] and in [7] was “inactive” each time. In addition, the compound was called inactive in [2].
Turning to `NC(N)=NC(N)=Nc1ccccc1`, the outcome in [8], in [9] and in [2] was inactive. Moreover, the Potency result in test [1], in test [4], in test [5], in test [6] and in test [7] was “inactive” in each case.
As for `CCCc1c(-c2ccc(O)cc2)nn(-c2ccc(O)cc2)c1-c1ccc(O)cc1`, the outcome in [8], in test [9] and in test [2] was inactive. For the same compound, in test [1], the Potency was 2 µM (active). Moreover, in test [12], the activation was 1.37%. For the same compound, the Potency result in test [4], in test [5], in test [6] and in test [7] was “inactive” in each case.
For the compound `NCC(O)(CS(=O)(=O)O)c1ccc(Cl)cc1` (stereo unspecified), the Potency entry in test [1], in [4], in [5], in [6] and in test [7] was “inactive” in each case. Moreover, in [2], the compound was classed as inactive.
Take `Fc1ccc(CN(C2=NCCN2)c2c(Cl)cccc2Cl)cc1`: the result in test [8], in test [9] and in [2] was inactive. The Potency entry in [1], in test [4], in test [5], in [6] and in test [7] was “inactive” each time.
On to `NC(CCCP(=O)(O)O)C(=O)O` (stereo unspecified), for which the Potency entry in [1], in test [14], in [4], in test [5], in test [6] and in test [7] was “inactive” each time. Also, in test [2], the compound was called inactive.
In the case of `N=C(N)c1ccccc1`, the compound was classed as inactive in test [8], in test [9] and in test [2]. In addition, the Potency result in test [1], in test [10], in [4], in [5], in [6] and in test [7] was “inactive” throughout.
Turning to `CNCCC(Oc1ccccc1C)c1ccccc1` (stereo unspecified), the Potency result in test [1], in test [4], in test [5], in test [6] and in test [7] was “inactive” each time. In addition, the result in test [2] was inactive.
`COC(=O)c1c(C)[nH]c(C)c1C(=O)c1ccccc1Cc1ccccc1`: the result in test [8], in [9] and in test [2] was inactive. The Potency entry in test [1], in [4], in test [5], in test [6] and in test [7] was “inactive” throughout.
Consider `N[C@H]1CONC1=O`, for which the Potency entry in [1], in test [4], in [5], in test [6] and in test [7] was “inactive” each time. In test [2], the call was inactive.
Turning to `O=C(O)c1cc([N+](=O)[O-])ccc1NCCCc1ccccc1`, the call in [8], in test [9] and in test [2] was inactive. Moreover, the Potency result in test [1], in [4], in test [5], in test [6] and in test [7] was “inactive” in each case.
As to `Oc1cc2c(cc1O)C(c1ccccc1)CNCC2` (stereo unspecified), the Potency result in test [1], in test [4], in test [5], in test [6] and in test [7] was “inactive” throughout. For the same compound, the outcome in test [2] was inactive.
For the compound `CC1C(=O)N(C)C(=O)c2nc[nH]c21` (stereo unspecified), the Potency entry in test [1], in test [4], in test [5], in test [6] and in test [7] was “inactive” in each case. In test [2], the result was inactive.
As for `COc1cc(C(O)CO)ccc1OS(=O)(=O)O` (stereo unspecified), the Potency entry in test [1], in [4], in test [5], in [6] and in test [7] was “inactive” throughout. In [2], the result was inactive.
As to `COc1ccc2c(c1)c(CC(=O)O)c(C)n2C(=O)c1ccccc1`, the compound was called inactive in test [8], in [9] and in test [2]. In addition, the Potency entry in test [1], in test [4], in [5], in test [6] and in test [7] was “inactive” in each case.
`CCCn1c(=O)[nH]c(=O)c2[nH]cnc21`: the compound was called inactive in test [8], in test [9] and in [2]. For the same compound, the Potency result in [1], in test [4], in test [5], in test [6] and in test [7] was “inactive” throughout.
On to `CC1(C)CCC2=C(O1)c1ccccc1C(=O)C2=O`, for which the Potency result in test [15], in test [4], in test [5], in test [6] and in test [7] was “inactive” throughout. For the same compound, the outcome in test [8], in test [9] and in [2] was inactive. Also, the Potency in test [1] was 11.2 µM (active).
Consider `CNC(=O)c1cc2c(cn1)[nH]c1ccccc12`, for which the compound was called inactive in [8], in test [9] and in [2]. The Potency result in test [1], in test [4], in [5], in test [6] and in [7] was “inactive” in each case.
In the case of `Cc1nc2c(OCc3ccccc3)cccn2c1CC#N`, the result in test [8], in test [9] and in test [2] was inactive. Also, the Potency result in [1], in test [4], in test [5], in [6] and in test [7] was “inactive” each time.
Consider `O=C(O)C1=CCNCC1`, for which the compound was called inactive in test [8], in test [9] and in test [2]. Further, the Potency entry in test [1], in test [4], in test [5], in test [6] and in test [7] was “inactive” each time.

The values above are taken from PubChem BioAssay (NCATS).
